Measurements from PubChem BioAssay AID1159580 (chemical genetic matrix, 2015).
Where “and” joins values, the source holds several entries; their conditions need not be identical. Identical values can stand only once. Screen size: about 5,500 compounds; about 2,000 (36%) were called active. Inconclusive results (about 18%) are left out. No stated cut-off is given here; in the data, active means normalized growth mostly below about 0.91 (no sharp cut-off); inconclusive means no clear call, values can overlap the other calls; inactive means mostly above about 0.92. Some of the results follow.

Assay: chemical genetic growth profiling, strain panel (AID 1159580);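 further: tested at 20 µM; growth read once vehicle control cultures reached saturation at 30 °C; 1 = growth at the plate median or of vehicle wells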
Conditions: growth OD

Measured: normalized growth

CC(=O)OCC(COC(C)=O)OC(C)=O
inactive: S. cerevisiae deletion strains, locus YAL013W, strain DEP1, stronger effect = lower value 1.01 | S. cerevisiae deletion strains, locus YBR021W, strain FUR4, stronger effect = lower value 1.02 | S. cerevisiae deletion strains, locus YBR229C, strain ROT2, stronger effect = lower value 1 | S. cerevisiae deletion strains, locus YCL029C, strain bik1, stronger effect = lower value 1.03 | S. cerevisiae deletion strains, locus YDL035C, strain GPR1, stronger effect = lower value 1.02 | S. cerevisiae deletion strains, locus YDL074C, strain BRE1, stronger effect = lower value 1.02 | S. cerevisiae deletion strains, locus YDL101C, strain DUN1, stronger effect = lower value 1.02 | S. cerevisiae deletion strains, locus YDL134C, strain PPH21, stronger effect = lower value 1.01 | S. cerevisiae deletion strains, locus YDL185W, strain tfp1, stronger effect = lower value 1.01 | S. cerevisiae deletion strains, locus YDL192W, strain arf1, stronger effect = lower value 1.02 | S. cerevisiae deletion strains, locus YDR101C, strain arx1, stronger effect = lower value 1 | S. cerevisiae deletion strains, locus YDR150W, strain NUM1, stronger effect = lower value 1.01 | S. cerevisiae deletion strains, locus YDR162C, strain NBP2, stronger effect = lower value 1.01 | S. cerevisiae deletion strains, locus YDR318W, strain mcm21, stronger effect = lower value 1.01 | S. cerevisiae deletion strains, locus YDR388W, stronger effect = lower value 1.01 | S. cerevisiae deletion strains, locus YDR502C, strain sam2, stronger effect = lower value 1 | S. cerevisiae deletion strains, locus YEL061C, strain CIN8, stronger effect = lower value 1.01 | S. cerevisiae deletion strains, locus YER110C, stronger effect = lower value 1.01 | S. cerevisiae deletion strains, locus YER155C, strain BEM2, stronger effect = lower value 0.999 | S. cerevisiae deletion strains, locus YER167W, strain BCK2, stronger effect = lower value 1.01 | S. cerevisiae deletion strains, locus YGL078C, strain dbp3, stronger effect = lower value 1.01 | S. cerevisiae deletion strains, locus YGL086W, strain mad1, stronger effect = lower value 1 | S. cerevisiae deletion strains, locus YGL248W, strain PDE1, stronger effect = lower value 1.01 | S. cerevisiae deletion strains, locus YGR078C, strain PAC10, stronger effect = lower value 1.02 | S. cerevisiae deletion strains, locus YGR135W, strain pre9, stronger effect = lower value 1.01 | S. cerevisiae deletion strains, locus YGR229C, strain SMI1, stronger effect = lower value 1.02 | S. cerevisiae deletion strains, locus YGR252W, strain gcn5, stronger effect = lower value 0.969 | S. cerevisiae deletion strains, locus YHR030C, strain SLT2, stronger effect = lower value 1.01 and 0.958 | S. cerevisiae deletion strains, locus YHR079C, strain IRE1 (second series), stronger effect = lower value 1.01 | S. cerevisiae deletion strains, locus YHR079C, strain IRE1, stronger effect = lower value 0.989 | S. cerevisiae deletion strains, locus YHR094C, strain hxt1, stronger effect = lower value 1.01 | S. cerevisiae deletion strains, locus YHR129C, strain ARP1, stronger effect = lower value 1.01 | S. cerevisiae deletion strains, locus YHR200W, strain rpn10, stronger effect = lower value 1.01 | S. cerevisiae deletion strains, locus YIL066C, strain RNR3, stronger effect = lower value 1.03 | S. cerevisiae deletion strains, locus YIL073C, strain SPO22, stronger effect = lower value 1.02 | S. cerevisiae deletion strains, locus YIL125W, strain kgd1, stronger effect = lower value 1 | S. cerevisiae deletion strains, locus YIR030C, strain dcg1, stronger effect = lower value 1.01 | S. cerevisiae deletion strains, locus YJL095W, strain BCK1, stronger effect = lower value 1.02 and 0.962 | S. cerevisiae deletion strains, locus YJL134W, strain LCB3, stronger effect = lower value 1.01 | S. cerevisiae deletion strains, locus YJL168C, strain set2, stronger effect = lower value 1.01 | S. cerevisiae deletion strains, locus YJL187C, strain SWE1 (second series), stronger effect = lower value 1.03 | S. cerevisiae deletion strains, locus YJR043C, strain POL32, stronger effect = lower value 1.02 | S. cerevisiae deletion strains, locus YJR066W, strain TOR1, stronger effect = lower value 0.936 | S. cerevisiae deletion strains, locus YJR075W, strain HOC1, stronger effect = lower value 1.03 | S. cerevisiae deletion strains, locus YKL009W, strain mrt4, stronger effect = lower value 1.02 | S. cerevisiae deletion strains, locus YKL068W, stronger effect = lower value 1 | S. cerevisiae deletion strains, locus YKL085W, strain MDH1 (second series), stronger effect = lower value 1.01 | S. cerevisiae deletion strains, locus YKL085W, strain MDH1, stronger effect = lower value 1.01 | S. cerevisiae deletion strains, locus YKL190W, strain CNB1, stronger effect = lower value 1.01 | S. cerevisiae deletion strains, locus YKR001C, strain vps1, stronger effect = lower value 1.02 | S. cerevisiae deletion strains, locus YLR039C, strain RIC1, stronger effect = lower value 0.991 | S. cerevisiae deletion strains, locus YLR058C, strain SHM2, stronger effect = lower value 1.01 | S. cerevisiae deletion strains, locus YLR102C, strain apc9, stronger effect = lower value 0.997 | S. cerevisiae deletion strains, locus YLR113W, strain HOG1, stronger effect = lower value 1 | S. cerevisiae deletion strains, locus YLR262C, strain YPT6, stronger effect = lower value 1.03 | S. cerevisiae deletion strains, locus YLR268W, strain sec22, stronger effect = lower value 1.03 | S. cerevisiae deletion strains, locus YLR330W, strain CHS5, stronger effect = lower value 1.02 | S. cerevisiae deletion strains, locus YLR342W, strain FKS1 (second series), stronger effect = lower value 1.01 | S. cerevisiae deletion strains, locus YLR371W, strain rom2, stronger effect = lower value 1.01 | S. cerevisiae deletion strains, locus YLR418C, strain cdc73, stronger effect = lower value 1.02 | S. cerevisiae deletion strains, locus YML016C, strain PPZ1, stronger effect = lower value 1.01 | S. cerevisiae deletion strains, locus YML032C, strain rad52, stronger effect = lower value 1.03 | S. cerevisiae deletion strains, locus YML124C, strain tub3, stronger effect = lower value 1 | S. cerevisiae deletion strains, locus YMR078C, strain ctf18, stronger effect = lower value 1.01 | S. cerevisiae deletion strains, locus YMR223W, strain ubp8, stronger effect = lower value 1 | S. cerevisiae deletion strains, locus YMR263W, strain SAP30, stronger effect = lower value 1.02 | S. cerevisiae deletion strains, locus YMR307W, strain GAS1, stronger effect = lower value 0.998 | S. cerevisiae deletion strains, locus YNL067W, strain RPL9B, stronger effect = lower value 1.03 | S. cerevisiae deletion strains, locus YNL128W, strain TEP1, stronger effect = lower value 1.02 | S. cerevisiae deletion strains, locus YNL153C, strain GIM3, stronger effect = lower value 1.02 | S. cerevisiae deletion strains, locus YNL183C, strain NPR1, stronger effect = lower value 0.949 | S. cerevisiae deletion strains, locus YNL233W, strain BNI4, stronger effect = lower value 1.01 | S. cerevisiae deletion strains, locus YNL250W, strain rad50, stronger effect = lower value 1 | S. cerevisiae deletion strains, locus YNL271C, strain bni1, stronger effect = lower value 1.02 | S. cerevisiae deletion strains, locus YNL298W, strain CLA4, stronger effect = lower value 1.02 | S. cerevisiae deletion strains, locus YNL307C, strain MCK1, stronger effect = lower value 1.01 | S. cerevisiae deletion strains, locus YNL322C, strain KRE1, stronger effect = lower value 1.01 | S. cerevisiae deletion strains, locus YNR052C, strain pop2, stronger effect = lower value 1.01 | S. cerevisiae deletion strains, locus YOL006C, strain TOP1, stronger effect = lower value 1.05 | S. cerevisiae deletion strains, locus YOL012C, strain htz1 1.07 | S. cerevisiae deletion strains, locus YOL147C, strain pex11, stronger effect = lower value 1.01 | S. cerevisiae deletion strains, locus YOR061W, strain CKA2, stronger effect = lower value 1.01 | S. cerevisiae deletion strains, locus YOR069W, strain VPS5, stronger effect = lower value 1.01 | S. cerevisiae deletion strains, locus YOR136W, strain idh2, stronger effect = lower value 1.01 | S. cerevisiae deletion strains, locus YOR144C, strain elg1, stronger effect = lower value 0.998 | S. cerevisiae deletion strains, locus YOR184W, strain ser1, stronger effect = lower value 1.02 | S. cerevisiae deletion strains, locus YOR231W, strain MKK1, stronger effect = lower value 0.993 | S. cerevisiae deletion strains, locus YOR316C, strain cot1, stronger effect = lower value 1.01 | S. cerevisiae deletion strains, locus YPL055C, strain LGE1, stronger effect = lower value 1.06 | S. cerevisiae deletion strains, locus YPL241C, strain CIN2, stronger effect = lower value 1.01 | S. cerevisiae deletion strains, locus YPL256C, strain CLN2, stronger effect = lower value 0.989 | S. cerevisiae deletion strains, locus YPR119W, strain clb2, stronger effect = lower value 1.01 | S. cerevisiae deletion strains, locus YPR141C, strain kar3, stronger effect = lower value 1.01 | S. cerevisiae deletion strains, locus YPR163C, strain tif3, stronger effect = lower value 1.02 | S. cerevisiae deletion strains, locus YPR167C, strain met16, stronger effect = lower value 1.01 | S. cerevisiae deletion strains, strain wtn01, stronger effect = lower value 1.04 | S. cerevisiae strains, strain wild type, stronger effect = lower value 1.02
